Experimental data from PubChem BioAssay (NCI).
About 83,000 compounds went through this panel and 20% of them were active in at least one assay; those are over-represented in the sample as a whole.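 Plates (96-well) were seeded with cells, treated with compound at one concentration, and incubated for 48 hours before percent growth was determined.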

Tests used:
Experiment in all cases: NCI-60 one-dose screen, 48 h (100 = growth as untreated, 0 = no growth, -100 = all killed); active means growth percent below 10; inactive means the rest
[1] = tested on: SK-MEL-2 melanoma; details: 10 µM unless noted
[2] = tested on: EKVX NSCLC; details: 10 µM
[3] = tested on: SN12C renal; details: 10 µM unless noted
[4] = tested on: UO-31 renal; details: 10 µM unless noted
[5] = tested on: TK-10 renal; details: 10 µM unless noted
[6] = tested on: ACHN renal; details: 10 µM unless noted
[7] = tested on: CAKI-1 renal; details: 10 µM unless noted
[8] = tested on: MOLT-4 leukemia; details: 10 µM unless noted
[9] = tested on: A498 renal; details: 10 µM unless noted
[10] = tested on: CCRF-CEM leukemia; details: 10 µM

Measured: growth

C[C@]12CC[C@H]3[C@@H](CC[C@H]4C[C@@H](O)CC[C@@]43C)[C@@H]1CC(=O)C2
inactive: [1] 103% | [2] 96.9% | [3] 101% | [4] 84.1% | [5] 94.2% | [6] 100% | [7] 87.6% | [8] 85.7%

COc1ccc(-c2nc(SCC(C)C)nc(Nc3ccc([N+](=O)[O-])cc3)c2C#N)cc1
inactive: [1] 105% | [2] 98.5% | [3] 72% | [4] 79.7% | [5] 73% | [6] 41.7% | [9] 89.8% | [10] 78.1% | [8] 92.2%

CC[C@H](Nc1ncnc2nc[nH]c12)c1nc2cccc(NCc3ccc(C(=O)NO)nc3)c2c(=O)n1-c1ccccc1
inactive: [1] 55.6% | [2] 77.1% | [3] 38.9% | [4] 87.1% | [5] 58.9% | [6] 97% | [9] 54.2% | [10] 19.6% | [8] 15%

Cc1nnc(-c2cc3c(ccc4ccccc43)oc2=O)c2cn(-c3ccc(Cl)cc3)nc12
inactive: [1] 95.4% | [2] 84% | [3] 99.5% | [4] 66.2% | [5] 151% | [6] 97.5% | [9] 103% | [10] 74.1% | [8] 75.4%

COc1ccc(C2=C/C(=C\c3ccc(Cl)cc3)C(=O)NN2C(=S)NN)cc1
inactive: [1] 97.3% | [2] 94.2% | [3] 104% | [4] 79.6% | [5] 129% | [6] 96.5% | [9] 99.3% | [10] 91.6% | [8] 97.8%

O=C(/C=C/c1c[nH]c2ccccc12)c1cc2ccccc2o1
inactive: [1] 105% | [2] 84.4% | [3] 101% | [4] 60.2% | [5] 140% | [6] 103% | [9] 102% | [10] 36.3% | [8] 75.3%

COc1cc2cc3cc4cc(OC)c(OC)cc4c(C)[n+]3cc2cc1OC (tested in a mixture with another compound)
inactive: [1] 69.5% | [2] 60.8% | [3] 85.7% | [4] 59.6% | [5] 117% | [6] 95.2% | [9] 93.6% | [10] 51.8% | [8] 40.1%
